According to PubChem BioAssay AID1159580 (chemical genetic matrix, 2015):
Out of some 5,500 compounds screened, about 2,000 (36%) were called active. Inconclusive results (about 18%) are left out. The list shows a part of the results. Values without a mark were called inactive. No stated cut-off is given here; in the data, active means normalized growth mostly below about 0.91 (no sharp cut-off); inconclusive means no clear call, values can overlap the other calls; inactive means mostly above about 0.92.

Test: chemical genetic growth profiling, strain panel (AID 1159580);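 further: tested at 20 µM; growth read once vehicle control cultures reached saturation at 30 °C; 1 = growth at the plate median or of vehicle wells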
Details: S. cerevisiae deletion strains, growth OD
[1] = locus YAL013W, strain DEP1, stronger effect = lower value
[2] = locus YMR263W, strain SAP30, stronger effect = lower value
[3] = locus YPL241C, strain CIN2, stronger effect = lower value

## CCCCCCN(CCCCCC)C(=O)Cc1c(-c2ccc(F)cc2)[nH]c2ccccc12
[1]
  normalized growth: 1.03
Locus YAL040C, strain CLN3, stronger effect = lower value
  normalized growth: 1.03
Locus YCL061C, strain MRC1 (second series), stronger effect = lower value
  normalized growth: 1
Locus YDR363W, strain ESC2, stronger effect = lower value
  normalized growth: 1.01
Locus YER002W, strain NOP16, stronger effect = lower value
  normalized growth: 1.02
Locus YGR229C, strain SMI1, stronger effect = lower value
  normalized growth: 1.04
[2]
  normalized growth: 1
Locus YMR307W, strain GAS1, stronger effect = lower value
  normalized growth: 0.996
Locus YNL128W, strain TEP1, stronger effect = lower value
  normalized growth: 1.12 [resistant] (active)
Locus YNL175C, strain NOP13, stronger effect = lower value
  normalized growth: 1.15 [resistant] (active)
Locus YNL224C, strain SQS1, stronger effect = lower value
  normalized growth: 1.07
Locus YOR083W, strain WHI5 (second series), stronger effect = lower value
  normalized growth: 1.12
[3]
  normalized growth: 1

## Cc1nc(N)ncc1Sc1ccccc1
[1]
  normalized growth: 0.995
Locus YBR229C, strain ROT2, stronger effect = lower value
  normalized growth: 0.989
Locus YCL061C, strain MRC1, stronger effect = lower value
  normalized growth: 0.963
Locus YDL101C, strain DUN1, stronger effect = lower value
  normalized growth: 0.98
Locus YDR150W, strain NUM1, stronger effect = lower value
  normalized growth: 1
Locus YEL061C, strain CIN8, stronger effect = lower value
  normalized growth: 0.977
Locus YGR078C, strain PAC10, stronger effect = lower value
  normalized growth: 0.986
Locus YHR030C, strain SLT2, stronger effect = lower value
  normalized growth: 0.899
Locus YHR087W, strain rtc3, stronger effect = lower value
  normalized growth: 0.996
Locus YJL187C, strain SWE1, stronger effect = lower value
  normalized growth: 0.981
Locus YJR043C, strain POL32, stronger effect = lower value
  normalized growth: 0.991
Locus YJR075W, strain HOC1, stronger effect = lower value
  normalized growth: 0.934
Locus YLR039C, strain RIC1, stronger effect = lower value
  normalized growth: 0.758 (active)
Locus YLR058C, strain SHM2 (second series), stronger effect = lower value
  normalized growth: 0.987
Locus YLR085C, strain ARP6, stronger effect = lower value
  normalized growth: 1.01
Locus YLR262C, strain YPT6, stronger effect = lower value
  normalized growth: 0.822
Locus YML094W, strain GIM5, stronger effect = lower value
  normalized growth: 0.964
Locus YMR219W, strain ESC1, stronger effect = lower value
  normalized growth: 0.99
[2]
  normalized growth: 0.966
Locus YNL153C, strain GIM3, stronger effect = lower value
  normalized growth: 0.961
Locus YNL298W, strain CLA4 (second series), stronger effect = lower value
  normalized growth: 0.961
Locus YNL322C, strain KRE1, stronger effect = lower value
  normalized growth: 0.982
Locus YNR030W, strain Alg12, stronger effect = lower value
  normalized growth: 0.963
Locus YOL006C, strain TOP1, stronger effect = lower value
  normalized growth: 0.911
Locus YPL055C, strain LGE1, stronger effect = lower value
  normalized growth: 0.928
[3]
  normalized growth: 1.04
Locus YPR135W, strain CTF4, stronger effect = lower value
  normalized growth: 0.907
